Data on 40 molecules can be found in PubChem BioAssay.

The source made the active and inactive calls.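 The calls were made as follows, unless noted: active = inhibition above 50%; inactive = the rest.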

The nature of one test: antimalarial activity against Dd2 strain (AID 2302;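 active = growth inhibition above 50% at the single 2 µM test dose, taken to imply half-maximal potency below 2 µM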;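 also: 0% = DMSO untreated growth and 100% = chloroquine plus artemisinin killed control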). The conditions noted are these: P. falciparum Dd2 in RBCs, LDH growth readout, 72 h; at 2 µM; stronger effect = higher value.
For `Cc1ccccc1C1CCN(C2CCC(NC(=O)c3cc4cc(C(C)C)ccc4[nH]3)CC2)CC1` (stereo not given), the growth inhibition was 100% (active).
On the same count and under the same terms, to `CCN(CC)CCCC(C)Nc1cc(C=Cc2ccccc2Cl)nc2cc(Cl)ccc12` (stereo not given) belongs 77% (active); to `N/C(=N\c1ncccn1)Nc1cccc(Cc2ccccc2)n1`, 34% (inactive).
As to `Cc1cc([N+](=O)[O-])ccc1N1CCN(CCCCNC(=O)c2ccc(NC(=O)c3ccc(Cl)cc3)cc2)CC1`, the growth inhibition is -1% (inactive).
For the molecule `Cc1ccc(OCC2CCN(c3ncc(C(=O)NCCCN4CCCC4=O)cc3Cl)CC2)cc1`, the growth inhibition was 71% (active).
As for `NC1CCN(Cc2cccc(-c3ccc(-c4nc5ccccc5[nH]4)cc3)c2)C1` (stereo not given), the growth inhibition is 58% (active).
As for `O=C(/C=C/c1ccccc1Cl)NC1CCC(CN2CCC(c3c[nH]c4ccncc34)CC2)CC1` (stereo not given), the growth inhibition is 100% (active).
As for `COC(=O)c1cccc(CNCc2ccc(-c3cccc(-c4nc5c(C)cccc5[nH]4)c3)cc2)c1`, the growth inhibition is 84% (active).
On the same count and under the same terms, to `Cc1cccc2[nH]c(-c3cccc(-c4cccc(NC(=O)CNC(=O)c5ccc(O)cc5)c4)c3)nc12` belongs 49% (inactive); to `CC(=O)NCCNc1nccc(N2CCc3ncnc(Nc4ccc(OCc5cccc(F)c5)c(Cl)c4)c3C2)n1`, 100% (active); to `COc1ccc(-c2cccc(NC(=O)c3cccc(Cl)c3)c2)cc1CN(C)CCN(C)C`, 73% (active).
Take `O=C(NCC1Cc2cc(Oc3ccccc3)ccc2O1)c1ccc([N+](=O)[O-])o1` (stereo not given): the growth inhibition was 81% (active).
Turning to `CCCCn1c(SC(C)C)nc2c(c1=O)C1(CCCCC1)Cc1ccccc1-2`, the growth inhibition is 60% (active).
As to `CC(=O)Nc1ccc(S(=O)(=O)N2CCN(c3nc(NC4CCCC4)c4ccccc4n3)CC2)cc1`, the growth inhibition was 2% (inactive).
Turning to `Cc1ccc(O)cc1Nc1ccnc2ccc(-c3csc(CNCCN4CCOCC4)n3)cc12`, the growth inhibition is 97% (active).
On the same count and under the same terms, to `COc1ccc(Cc2c(C)nc3nc(N)nc(N)c3c2C)cc1` belongs 2% (inactive); to `Cc1cccc2[nH]c(-c3ccc(-c4ccc(NC(=O)C(C)CN(C)C)cc4)cc3)nc12` (stereo not given), 99% (active).
The same measure, in the same setting: to `COc1ccc(CNC2CCN(C)CC2)cc1-c1ccc(S(=O)(=O)NCCc2ccccn2)cc1` belongs 17% (inactive); to `CCCNc1ccc(-c2cc(C(N)=O)c3[nH]cc(C4CCN(S(=O)(=O)CC)CC4)c3c2)cn1`, 42% (inactive).
Take `COc1cc(-c2ccccc2)ccc1C(=O)Nc1ccc2c(c1)N(C)CCC2`: the growth inhibition is 75% (active).
The same measure, in the same setting: the value for `O=C(Nc1ccc2nccc(N3CCN4CCC[C@H]4C3)c2c1)c1ccc(Cl)c(Cl)c1` was 98% (active); that for `O=C(/C=C/c1ccc(Cl)c(Cl)c1)NCCCCCCN1CCN(C(=O)Nc2cccc(Cl)c2)CC1` was 2% (inactive); that for `Fc1cccc(COc2ccc(Nc3ncnc4ccc(-c5nnc(C(F)(F)F)o5)cc34)cc2Cl)c1` was 77% (active).
Regarding `CC(C)c1sc(N2CCN(C)CC2)nc1C(=O)Nc1cccc2c1CCCC2`, the growth inhibition is 50% (active).
On to `COc1ccc2c(NN=Cc3ccc(F)cc3)cc(C)nc2c1`, for which the growth inhibition was 99% (active).
In the case of `COc1ccc(C=NNc2cc(C)nc3ccccc23)cc1OC`, the growth inhibition is 8% (inactive).
Take `O=S(=O)(c1ccc(Oc2ccccc2)cc1)N(CCC(O)(C(F)(F)F)C(F)(F)F)Cc1cccc(O)c1`: the growth inhibition was 99% (active).
Same read-out and setting: to `COc1cc(CNCCCCCCNCc2cc(OC)c(OC)c3ccccc23)c2ccccc2c1OC` belongs 100% (active).
Same read-out and setting: to `CC(C)(C)c1ccc(OCCCON2C(N)=NC(N)=NC2(C)C)cc1` belongs 76% (active); to `Cc1cc(C(F)(F)F)n2nc(C3CCN(Cc4cc(C)c(O)c(C)c4)C3)cc2n1` (stereo not given), 99% (active).
As to `COc1cc2nc(N(C)CC3COc4ccccc4O3)nc(N)c2cc1OC` (stereo not given), the growth inhibition was 26% (inactive).
As for `OCC1CCN(Cc2cccc(-c3ccc(-c4nc5ccc(C(F)(F)F)cc5[nH]4)s3)c2)CC1`, the growth inhibition is 90% (active).
In the case of `CCN(CC)CCn1c2ccccc2c2ccc(C(=O)Nc3ccc4sc(C)nc4c3)cc21`, the growth inhibition is 26% (inactive).
Turning to `O=C(Nc1ccnc(N2C[C@H]3C[C@@H]2CN3Cc2cccc(O)c2)c1)c1ccc(F)cc1`, the growth inhibition is 0% (inactive).
On to `COc1cc2nc(N3CCC(CNC(=O)c4ccc(-c5ccc(-c6noc(C)n6)cc5C)cc4)CC3)nc(N)c2cc1OC`, for which the growth inhibition is 99% (active).
As to `Cc1cc(C(F)(F)F)nn1-c1ccc(NC(=O)c2ccco2)cc1`, the growth inhibition was 93% (active).
Turning to `Cc1nc(-c2ccncc2)sc1C(=O)Nc1ccc(Cl)cc1C(=O)Nc1ccc(Cl)cc1`, the growth inhibition is 47% (inactive).
On the same count and under the same terms, to `CS(=O)(=O)c1ccc(CNCc2cccc(-c3ccc(-c4nc5ccc(C(F)(F)F)cc5[nH]4)cc3)c2)cc1` belongs 96% (active); to `Cn1cc(C2CCN(CCCCCNC(=O)/C=C/c3ccc(Cl)c(Cl)c3)CC2)c2cc(O)ccc21`, -2% (inactive); to `CC1CN(Cc2ccccc2)CCN1c1ccc(NC(=O)c2cccs2)cc1` (stereo not given), 96% (active).

The nature of the next test: HepG2 cytotoxicity, primary screen, cytotoxicity control for P. falciparum antimalarial project, cell-based, ATP luminescence (AID 2303).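 Also: 0% = DMSO wells and 100% = digitonin-killed cells.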 The following applies: HepG2 viability, 24-48 h, at 10 µM, stronger effect = higher value.
Take `Cc1ccccc1C1CCN(C2CCC(NC(=O)c3cc4cc(C(C)C)ccc4[nH]3)CC2)CC1` (stereo not given): the inhibition is 100% (active).
In the case of `CCN(CC)CCCC(C)Nc1cc(C=Cc2ccccc2Cl)nc2cc(Cl)ccc12` (stereo not given), the inhibition was 0% (inactive).
For the molecule `N/C(=N\c1ncccn1)Nc1cccc(Cc2ccccc2)n1`, the inhibition is 51% (active).
Regarding `Cc1cc([N+](=O)[O-])ccc1N1CCN(CCCCNC(=O)c2ccc(NC(=O)c3ccc(Cl)cc3)cc2)CC1`, the inhibition was 33% (inactive).
As for `Cc1ccc(OCC2CCN(c3ncc(C(=O)NCCCN4CCCC4=O)cc3Cl)CC2)cc1`, the inhibition was 7% (inactive).
For `NC1CCN(Cc2cccc(-c3ccc(-c4nc5ccccc5[nH]4)cc3)c2)C1` (stereo not given), the inhibition is 24% (inactive).
Same read-out and setting: to `O=C(/C=C/c1ccccc1Cl)NC1CCC(CN2CCC(c3c[nH]c4ccncc34)CC2)CC1` (stereo not given) belongs 19% (inactive); to `COC(=O)c1cccc(CNCc2ccc(-c3cccc(-c4nc5c(C)cccc5[nH]4)c3)cc2)c1`, -7% (inactive); to `Cc1cccc2[nH]c(-c3cccc(-c4cccc(NC(=O)CNC(=O)c5ccc(O)cc5)c4)c3)nc12`, 9% (inactive).
Consider `CC(=O)NCCNc1nccc(N2CCc3ncnc(Nc4ccc(OCc5cccc(F)c5)c(Cl)c4)c3C2)n1`, for which the inhibition is 10% (inactive).
With `COc1ccc(-c2cccc(NC(=O)c3cccc(Cl)c3)c2)cc1CN(C)CCN(C)C`, the inhibition is 32% (inactive).
Same read-out and setting: the value for `O=C(NCC1Cc2cc(Oc3ccccc3)ccc2O1)c1ccc([N+](=O)[O-])o1` (stereo not given) was 83% (active).
In the case of `CCCCn1c(SC(C)C)nc2c(c1=O)C1(CCCCC1)Cc1ccccc1-2`, the inhibition was 1% (inactive).
With `CC(=O)Nc1ccc(S(=O)(=O)N2CCN(c3nc(NC4CCCC4)c4ccccc4n3)CC2)cc1`, the inhibition was 7% (inactive).
On to `Cc1ccc(O)cc1Nc1ccnc2ccc(-c3csc(CNCCN4CCOCC4)n3)cc12`, for which the inhibition was -24% (inactive).
In the case of `COc1ccc(Cc2c(C)nc3nc(N)nc(N)c3c2C)cc1`, the inhibition was 61% (active).
As for `Cc1cccc2[nH]c(-c3ccc(-c4ccc(NC(=O)C(C)CN(C)C)cc4)cc3)nc12` (stereo not given), the inhibition is 18% (inactive).
Consider `COc1ccc(CNC2CCN(C)CC2)cc1-c1ccc(S(=O)(=O)NCCc2ccccn2)cc1`, for which the inhibition is 13% (inactive).
As to `CCCNc1ccc(-c2cc(C(N)=O)c3[nH]cc(C4CCN(S(=O)(=O)CC)CC4)c3c2)cn1`, the inhibition was 6% (inactive).
As for `COc1cc(-c2ccccc2)ccc1C(=O)Nc1ccc2c(c1)N(C)CCC2`, the inhibition was 15% (inactive).
On to `O=C(Nc1ccc2nccc(N3CCN4CCC[C@H]4C3)c2c1)c1ccc(Cl)c(Cl)c1`, for which the inhibition was 18% (inactive).
As to `O=C(/C=C/c1ccc(Cl)c(Cl)c1)NCCCCCCN1CCN(C(=O)Nc2cccc(Cl)c2)CC1`, the inhibition was 33% (inactive).
Same read-out and setting: to `Fc1cccc(COc2ccc(Nc3ncnc4ccc(-c5nnc(C(F)(F)F)o5)cc34)cc2Cl)c1` belongs 14% (inactive).
The same measure, in the same setting: to `CC(C)c1sc(N2CCN(C)CC2)nc1C(=O)Nc1cccc2c1CCCC2` belongs 3% (inactive).
Consider `COc1ccc2c(NN=Cc3ccc(F)cc3)cc(C)nc2c1`, for which the inhibition was 4% (inactive).
Still for that read-out and setting: the value for `COc1ccc(C=NNc2cc(C)nc3ccccc23)cc1OC` was 19% (inactive); that for `O=S(=O)(c1ccc(Oc2ccccc2)cc1)N(CCC(O)(C(F)(F)F)C(F)(F)F)Cc1cccc(O)c1` was -13% (inactive); that for `COc1cc(CNCCCCCCNCc2cc(OC)c(OC)c3ccccc23)c2ccccc2c1OC` was 100% (active).
Turning to `CC(C)(C)c1ccc(OCCCON2C(N)=NC(N)=NC2(C)C)cc1`, the inhibition is 77% (active).
`Cc1cc(C(F)(F)F)n2nc(C3CCN(Cc4cc(C)c(O)c(C)c4)C3)cc2n1` (stereo not given): the inhibition was 34% (inactive).
On the same count and under the same terms, to `COc1cc2nc(N(C)CC3COc4ccccc4O3)nc(N)c2cc1OC` (stereo not given) belongs 11% (inactive); to `OCC1CCN(Cc2cccc(-c3ccc(-c4nc5ccc(C(F)(F)F)cc5[nH]4)s3)c2)CC1`, -6% (inactive).
For the molecule `CCN(CC)CCn1c2ccccc2c2ccc(C(=O)Nc3ccc4sc(C)nc4c3)cc21`, the inhibition is 97% (active).
As to `O=C(Nc1ccnc(N2C[C@H]3C[C@@H]2CN3Cc2cccc(O)c2)c1)c1ccc(F)cc1`, the inhibition was 2% (inactive).
The same measure, in the same setting: to `COc1cc2nc(N3CCC(CNC(=O)c4ccc(-c5ccc(-c6noc(C)n6)cc5C)cc4)CC3)nc(N)c2cc1OC` belongs 99% (active); to `Cc1cc(C(F)(F)F)nn1-c1ccc(NC(=O)c2ccco2)cc1`, 14% (inactive).
`Cc1nc(-c2ccncc2)sc1C(=O)Nc1ccc(Cl)cc1C(=O)Nc1ccc(Cl)cc1`: the inhibition is 2% (inactive).
As to `CS(=O)(=O)c1ccc(CNCc2cccc(-c3ccc(-c4nc5ccc(C(F)(F)F)cc5[nH]4)cc3)c2)cc1`, the inhibition was 31% (inactive).
Consider `Cn1cc(C2CCN(CCCCCNC(=O)/C=C/c3ccc(Cl)c(Cl)c3)CC2)c2cc(O)ccc21`, for which the inhibition was 11% (inactive).
Still for that read-out and setting: to `CC1CN(Cc2ccccc2)CCN1c1ccc(NC(=O)c2cccs2)cc1` (stereo not given) belongs 0% (inactive).
